Values joined by “and” are separate entries in the source; they are usually repeats but may differ in a detail not shown here. Equal entries are not always repeated. The campaign covered roughly 34,000 compounds. About 290 (0.85%) showed an effect of 50% or more. The full list was thinned out, with strong results kept by preference.
System: Plasmodium falciparum
Experiment: Plasmodium falciparum sporozoite viability assay
Assay type: functional, organism-based
Parameters: scale not given: in the data most compounds retested in dose-response had high values

## O=C(CCCc1nc(-c2ccccc2)no1)N1CCN(CCO)CC1
  Percent Effect: 11.73%

## Cc1cc(C)n(C2CN(CC(=O)N(C)Cc3ccc(C)o3)C2)n1
  Percent Effect: -8.906%

## CC1CCc2nn(CCNC(=O)Cc3ccccc3F)c(=O)cc2C1 (configuration not stated)
10 mM as filed; unlikely as a test dose
  Percent Effect: -25.04% and -6.135% and -21.75%

## NC(=O)C1CCN(c2ccc3cc(Br)ccc3n2)C1 (configuration not stated)
10 mM as filed; unlikely as a test dose
  Percent Effect: -42.56% and -39.12%

## COc1cccc2ccn(CC(=O)NCC(C)C)c12
10000 µM
  Percent Effect: 1.134% and -1.268%

## CN1CCCC1c1ccc(C(=O)N2CCc3ccccc3C2)s1 (configuration not stated)
10 mM as filed; unlikely as a test dose
  Percent Effect: 96.19% and 93.66% and 95.32%

## Cn1ncc2c1CCCC2NCc1cnc(-c2ccccc2)nc1 (configuration not stated)
  Percent Effect: 18.56%

## COc1c(C2CCCN2C(=O)c2ccc3c(c2)OCO3)c(C)nn1C (configuration not stated)
  Percent Effect: 6.2%

## CC(=O)c1cnc(N(C)Cc2cnc3ccccc3n2)nc1C
10 mM as filed; unlikely as a test dose
  Percent Effect: -14.78% and -20.36%

## Cc1cccc(C(=O)N2CCN(C(=O)Cc3ccccn3)CC2)c1C
10 mM as filed; unlikely as a test dose
  Percent Effect: 0.7402% and -14.31% and -17.8%

## Cc1cnn(CC2CCCN2C(=O)c2ccccc2-n2cccn2)c1 (configuration not stated)
  Percent Effect: 9.109%

## COC(=O)CSCc1noc(-c2ccc(C)cc2)n1
10000 µM
  Percent Effect: 97.51% and 95.63%

## CCCc1cc(NC(=O)c2cc(N3CCNC3=O)c(F)cc2F)n[nH]1
  Percent Effect: -27.19%

## NC(=O)c1ccc(CN2CCCC(O)C2)cc1 (configuration not stated)
  Percent Effect: -1.578%

## CC(C)Nc1ncnc2c1CCN(C(=O)c1ccc[nH]1)CC2
  Percent Effect: -7.967%

## COc1cccc(-n2c(C)cc(C(=O)NC(C)(C)C(N)=O)c2C)c1
  Percent Effect: 5.357%

## COc1cccc(CSCC2=Nc3ccccc3S(=O)(=O)N2)c1
  Percent Effect: -15.51%

## Cn1ccc(C(=O)NCc2cccc(CN3CCCC3)c2)cc1=O
  Percent Effect: 11.38%

## O=c1cc(N2CCNCC2)cnn1CCc1ccc(F)cc1
10000 µM
  Percent Effect: -29.24% and -24.74%

## CCOc1ccc(N2CCCN=C2NC(=O)c2cccc(Cl)c2)cc1
  Percent Effect: -13.96%

## Cc1c(-c2cc(C(=O)N3CCc4ncc(Cl)cc4C3)on2)cnn1C
  Percent Effect: 3.017%

## Cc1cc(C)n(CC2CCCN2CC(=O)NC2CCOCC2)n1 (configuration not stated)
  Percent Effect: -10.14%

## CN(C)c1ccc(CC2COCCN(Cc3nccn3C)C2)nn1 (configuration not stated)
  Percent Effect: -1.339%

## CC(C)(C(=O)N[C@@H]1CCC[C@@H](O)[C@@H]1O)c1cccc(F)c1
  Percent Effect: 7.186%

## O=C(c1ccc(OCC2CC2)nc1)N1CCCC(n2cccn2)C1 (configuration not stated)
  Percent Effect: -19.18%

## Cc1nc(C)n(C2CCCN(C(=O)c3csc(CC(C)C)n3)C2)n1 (configuration not stated)
  Percent Effect: 0.06439%

## CCOC(=O)CSc1ccc(-c2nc(CC)no2)cn1
10000 µM
  Percent Effect: 40.67% and 46.73%

## Cc1nnc2n1CCN(CCOc1ccccc1)C2
10 mM as filed; unlikely as a test dose
  Percent Effect: -26.14% and -25.56% and -5.728%

## COC(=O)CNC(=O)Cn1ccc2cccc(OC)c21
10000 µM
  Percent Effect: 53.7% and 45.8%

## CN1CCN(C[C@@H]2OC[C@H]3CN(CCc4ccccc4)CC[C@H]32)CC1.O=C(O)C(F)(F)F.O=C(O)C(F)(F)F.O=C(O)C(F)(F)F
  Percent Effect: 9.359%

## Cc1ccn(CCC(=O)N2CCCC(Cc3cccnc3)C2)n1 (configuration not stated)
  Percent Effect: 1.172%

## Cc1cnn(CC2CCCN2C(=O)c2cc3ccccc3c(=O)[nH]2)c1 (configuration not stated)
  Percent Effect: 2.755%

## Cc1csc(CNCC(C)c2nc3ccccc3o2)n1 (configuration not stated)
  Percent Effect: 10.3%

## OCC1CCCN1c1cc(NCCc2ccsc2)ncn1 (configuration not stated)
10 mM as filed; unlikely as a test dose
  Percent Effect: 86.32% and 73.55%

## CSc1nnc(CNC(=O)Nc2ccccc2F)n1C
  Percent Effect: -0.259%

## CC(=O)NC1CCCN(C(=O)Nc2cnc3c(cnn3C(C)C)c2)C1 (configuration not stated)
  Percent Effect: -3.926%

## COCCNC(=O)Cn1ccc2cccc(OC)c21
10000 µM
  Percent Effect: 24.03% and 24.86%

## CC1=N[C@@]2(CC[C@@H]3CN(Cc4ccccc4)C[C@@H]32)C(=O)N1CC1CC1.O=C(O)C(F)(F)F
  Percent Effect: 2.527%

## CN(C)C(=O)CN1CCC2(CC1)CC(=O)c1c(ccc3ccccc13)O2
  Percent Effect: 16.77%

## c1cc(-c2noc(CN3CCc4c(ncn4C4CC4)C3)n2)cs1
10 mM as filed; unlikely as a test dose
  Percent Effect: 83.48% and 80.24%

## Cc1[nH]/c(=N\C(=O)c2csc(NC3CCCC3)n2)sc1C
10 mM as filed; unlikely as a test dose
  Percent Effect: 52.39% and 34.41%

## CCOc1ccc(C(=O)N2CCCC(n3ccnc3C)C2)cc1OC (configuration not stated)
  Percent Effect: 0.3069%

## CCSCCNC(=O)c1cnc(-c2ccccc2)nc1O
  Percent Effect: 2.095%

## Cc1nc(C)n(C2CCCN(C(=O)CCOC(C)C)C2)n1 (configuration not stated)
  Percent Effect: 5.53%

## CCC(NC(=O)CCNC(=O)c1ccccc1F)c1cc(C)ccn1 (configuration not stated)
10 mM as filed; unlikely as a test dose
  Percent Effect: -6.667% and 1.59%

## O=c1cc(N2CCOCC2)cnn1CCc1ccc(F)cc1
10000 µM
  Percent Effect: -2.466% and -5.477%

## Cl.Cn1ccnc1CNC(=O)c1cnc(C2CCNCC2)cn1
  Percent Effect: 2.787%

## CCc1nccn1C1CCCN(C(=O)CCOCC(F)(F)F)C1 (configuration not stated)
10 mM as filed; unlikely as a test dose
  Percent Effect: 0.2657% and 18.61% and -4.801%

## COc1ncccc1CN1CCc2[nH]nc(C(=O)N(C)C)c2C1
  Percent Effect: 10.07%

## CCN1CCN(CCCNc2ncccn2)CC1
  Percent Effect: -11.01%

## N#Cc1ccc(NCCC(=O)N2CCCc3ccccc32)nc1
  Percent Effect: -11.08%

## CC(C)c1nnc(NC(=O)NC2CCN(Cc3ccccc3)C2)s1 (configuration not stated)
  Percent Effect: 14.49%

## CCCc1cc(CNC2CCN(c3nc4ccccc4s3)CC2)on1
10 mM as filed; unlikely as a test dose
  Percent Effect: 84.7% and 90.12%

## O=c1cc(N2CCCC2)cnn1CCc1cccc(F)c1
10000 µM
  Percent Effect: 40.92% and 61.99%

## COC(=O)CSCc1nc(-c2ccc(Cl)cc2)no1
10000 µM
  Percent Effect: -107.5% and -111.6%

## Cc1cc(CN(C)C(=O)c2ccc(OC(C)C)nc2)no1
  Percent Effect: 6.375%

## COCCOc1ccc(S(=O)(=O)Nc2cccnc2O)cc1C
10 mM as filed; unlikely as a test dose
  Percent Effect: -10.26% and -4.441%

## COC(=O)CSCc1noc(-c2ccc(Cl)cc2)n1
10000 µM
  Percent Effect: 72.7% and 74.65%

## CCOC(=O)CSc1ccc(-c2nc(C)no2)cn1
10000 µM
  Percent Effect: -0.4631% and 0.4035%

## CC(C)N1c2sc(-c3ccsc3)nc2CC1C(=O)NC1CCCC1 (configuration not stated)
10 mM as filed; unlikely as a test dose
  Percent Effect: 80.44% and 80.12%

## CC1COCCN1C(=O)COc1ccc(Oc2ccccn2)cc1 (configuration not stated)
10 mM as filed; unlikely as a test dose
  Percent Effect: 62.7% and 63.29% and 47.53%

## c1ccc2sc(N3CCOC(Cn4cccn4)C3)nc2c1 (configuration not stated)
  Percent Effect: 9.76%

From ChEMBL document CHEMBL3988442, “University of Dundee, Small-Polar-MMV Screening Library” (2021)
